# In PubChem BioAssay (NCATS):
# Records with an inconclusive call do not appear. The source made the active and inactive calls. Calls follow the shape of the dose curve; as a rule, active = well fitted curve in the direction sought with a large enough effect in the signal ratio; inconclusive = small, poorly fitted or top-dose-only effect, or effect the other way, or a change in a side signal; inactive = no such curve, though single readings can be large or run the other way; the % refers to the signal ratio.
# Assay: Validation of Assay for Modulators of Lamin A Splicing (AID 1459);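 also: cells exposed to compound for two days before reading; ratio rise marks activators and ratio drop marks inhibitors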
# Details: Lamin A splicing dual RFP/GFP fluorescence reporter; series mostly up to 9.22 µM
# Text: Hutchinson-Gilford Progeria Syndrome (HGPS) is a pediatric premature aging disease caused by a spontaneous mutation in the lamin A/C (LMNA) gene. The mutation activates a cryptic splice site in the LMNA pre-mRNA which results in production of a pre-lamin A protein that cannot be processed properly. The mutant protein accumulates in the nucleus and negatively affects numerous cellular functions. Correction of the splicing defect in HGPS patient cells using a targeted oligonucleotide (exo11) leads to reversal of the cellular disease phenotypes. To identify small molecule modulators of aberrant LMNA splicing, a homogenous assay was constructed in HeLa cells that used a GFP containing minigene to report on correction of aberrant splicing in lamin A and a RFP (DsRed2) to report on cell viability, uniformity and nonspecific effects on the assay signal. This assay was adapted to laser-scanning microplate cytometry (Acumen, TTP Labtech) where miniaturization of the assay to a 1,536-well plate format was possible.
# Bowen, W. P.; Wylie, P. G. Application of Laser-Scanning Fluorescence Microplate Cytometry in High Content Screening. Assay Drug Dev Technol 2006;4:209-221.
# Scaffidi P, Misteli T. Reversal of the cellular phenotype in the premature aging disease Hutchinson-Gilford progeria syndrome. Nat. Med. 2005;11:440-445.
# NCGC Assay Protocol Summary:
# Reagents/Controls: Stable clones expressing DsRed2 and lamin A-EGFP were generated by Cell and Molecular Technologies in S3 HeLa cells.
# HeLa cells were prepared for the assay when they were 70-90% confluent. The cells were counted and resuspended in Opti-MEM I (no phenol red; Gibco), 2% FBS, 1% penicillin/ streptomycin (Gibco) at concentration of 120 cells/uL concentration. The suspension was passed through a Falcon basket filter with pore size 40um (Beckton Dickson).
# Control titrations: column […] 1536-well plate contained a sixteen point titration (1:2 dilutions) in duplicate of ancitabine (Sigma: A8598) beginning at 40 uM final concentration. Column 2 contained a sixteen point titration (1:2 dilutions) of cycloheximide beginning at 1.4 mM final concentration. Column 3 contained ancitabine at 40 uM and column 4 contained was the vehicle control (0.5% DMSO final concentration).
# 5 uL of HeLa cells were plated in Aurora LoBase black clear bottom (cyclic-olefin polymer) 1536-well plates at a final density of 600 cells/well. Controls and library compounds were added with a 1536-well pin array using the Kalypsys pin-tool. The plates were then incubated for 48 hrs in a cell-culture incubator (37 °C; 5% CO2, 98% humidity). Following incubation the plates were read on the Acumen Explorer using the 488 nm laser. Data was collected on objects between 10 and 100 um in size. Cell objects were defined by a 15 um width x 10 um depth filter. The ratio of the total object intensity in PMT1 (500-530 nm emission; GFP) over PMT3 (575-640 nm emission; RFP) was calculated for analysis.
# Keywords: NIH Roadmap, MLSCN, MLI, MLSMR, qHTS, NCGC, lamin A, Progeria, RNA splicing.
row,Structure (SMILES),outcome
1,CC(=O)OCC1=C(C(=O)[O-])N2C(=O)[C@@H](NC(=O)CCC[C@@H](N)C(=O)[O-])[C@H]2SC1.[Zn+2],inactive
2,COC(=O)c1cc2c(cn1)[nH]c1ccccc12,inactive
3,N[C@H](CCCCCP(=O)(O)O)C(=O)O,inactive
4,COc1ccc(CCN)cc1O,inactive
5,CN1C2CCC1CC(OC(=O)C(CO)c1ccccc1)C2 (centres undefined),inactive
6,N[C@@H](Cn1cc(I)c(=O)[nH]c1=O)C(=O)O,inactive
7,CP(=O)(O)CCCN,inactive
8,CC(O)C(C)OC(=O)[C@@H]1C[C@@H]2c3cccc4c3c(cn4C(C)C)C[C@H]2N(C)C1 (some centres undefined),inactive
9,C=CCN1CCC2(C)c3cc(O)ccc3CC1C2C (centres undefined),inactive
10,COc1cc(CCN)ccc1O,inactive
11,CN1CCN(c2ccc3ccccc3n2)CC1,inactive
12,C[N+]1(C)CCc2cc3c(cc2C1C1OC(=O)c2c1ccc1c2OCO1)OCO3 (centres undefined),inactive
13,O=[N+]([O-])c1ccc(O[C@@H]2O[C@H](CO)[C@@H](O)[C@H](O)[C@H]2F)c([N+](=O)[O-])c1,inactive
14,COc1ccc2[nH]cc(CCN(C)C)c2c1,inactive
